# The campaign covered roughly 320,000 compounds. About 2,100 (0.66%) were called active. Another 53% or so got no clear call; they are omitted. The sample holds actives, similar compounds and a random draw of the others, so the mix is not that of the screen. Calls follow the shape of the dose curve; as a rule, active = well fitted inhibition curve with a large enough effect in the signal ratio, with a control signal flat (not every such curve was filed as active); inconclusive = small, poorly fitted or top-dose-only effect, or effect the other way, or a change in a side signal; inactive = flat fitted curve, though single readings scatter; the % refers to the signal ratio.
# Assay: qHTS Assay for Lipid Storage Modulators in Drosophila S3 Cells;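 as to cell number change: cells counted by Cell Tracker Red CMTPX staining in the red channel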; as to lipid storage change, negative = inhibition: % is scaled to controls: 0 for no effect and ±100 for the full control effect
# Details: BODIPY lipid droplet fluorescence, 18-24 h, cells fed with added oleic acid; cell number change: measured here: cell count max response; series mostly up to 46.1 µM
# In short: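 Laser-scanning cytometry quantifies lipid droplet accumulation (500–530 nm total intensity; droplet/cell object ratio) in oleic acid-fed (400 uM added) Drosophila S3 cells treated with a concentration series. 20 uM Triacsin C defined 100% inhibition.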
# Potency is read from the fitted curve at half-maximal effect.
SMILES,Potency,cell number change,"lipid storage change, negative = inhibition"
Cc1ccc(-n2nc3c(=O)n(C(C)C(=O)NCCCc4ccccc4)nc(C)c3c2C)cc1 (centres undefined),inactive,-8.4%,
CCOC(=O)N1CCC(NC(=O)c2ccc3c(c2)N(C)C(=O)/C(=C/c2cccc(OC)c2)S3)CC1,2.91 µM (active),-26%,
S=C(NCC1CCCO1)NC1CCCC1 (centres undefined),1.3 µM (active),,
Cc1cc(=O)oc2cc(OCC(=O)OCC(=O)N(C)C3CCS(=O)(=O)C3)ccc12 (centres undefined),inactive,7.81%,
O=C(Nc1ccc2nc3n(c(=O)c2c1)CCCCC3)c1ccccn1,inactive,-14.9%,
COc1cccc(-c2cc(C(=O)N3CCN(Cc4ccc5c(c4)OCO5)CC3)on2)c1,inactive,17%,
CC[n+]1c(/C=C/N(C)c2ccccc2)oc2ccc(F)cc21,25.9 µM (active),6.99%,
CCOC(=O)C1=C(COc2ccccc2)NC(=O)NC1c1cccc([N+](=O)[O-])c1 (centres undefined),9.2 µM (active),3.89%,
CCOC(=O)CCN,inactive,3.17%,
CC(C)C(NS(=O)(=O)c1ccc2c3c(cccc13)C(=O)N2)C(=O)O (centres undefined),inactive,15.8%,
Cc1cc(C)n(CC(=O)NC2CCCc3c2cnn3-c2ccc(C)c(C)c2)n1 (centres undefined),16.4 µM (active),-23%,
O=C(Cn1c(NCCCO)nc2ccccc21)c1ccc(F)cc1,inactive,11.9%,
CCn1c(SCC(=O)NC2CCCC2)nnc1-c1c[nH]c2ccccc12,inactive,30%,
COC(=O)C(C)Sc1nnc(SC(C)C(=O)OC)s1 (centres undefined),inactive,26.4%,
CCOC(=O)C1CCN(c2cc3c(cc2NC(=O)c2ccc(F)cc2)n(C)c(=O)n3C)CC1,inactive,-8.96%,
CCOc1ccccc1NC(=O)C1CCCN(S(=O)(=O)c2ccc(-n3cnnn3)cc2)C1 (centres undefined),inactive,20.5%,
CC1CCCC(C)N1C(=O)Cn1cc(/C=C2/C(=O)Nc3ccccc32)c2ccccc21 (centres undefined),23.1 µM (active),-83.5%,
COc1ccc(C)cc1NC(=O)C(=O)NCc1ccncc1,inactive,1.5%,
COc1ccccc1NC(=O)c1sc(Cl)nc1C,inactive,1.65%,
N#Cc1c(OCC(=O)c2ccccc2)nc2c(c1-c1ccco1)CCc1ccccc1-2,8.2 µM (active),-13%,
Cn1c(CC(=O)Nc2cccc(Cl)c2Cl)nnc1SCC(=O)NC1=NCCS1,inactive,10.7%,
CN(C)C(=O)c1c2c(nc3ccccc13)CCCC2,inactive,1.75%,
CC1(C)C2CCC1(CS(=O)(=O)Nc1ccccc1)C(=O)C2 (centres undefined),inactive,-22.6%,
O=C1/C(=C/c2ccc(Cl)cc2)SC(=S)N1CCC(=O)N1CCCCC1CCO (centres undefined),inactive,-22.1%,
COc1cc(CN2CCc3ccc(NC(=O)CCc4ccccc4OC)cc3C2)ccc1O,inactive,-9.87%,

SMILES,Potency,cell number change,"lipid storage change, negative = inhibition"
CC1Sc2ccc(S(=O)(=O)CCC(=O)NC3CCCCC3C)cc2NC1=O (centres undefined),inactive,7.41%,
CCOC(=O)CSc1[nH]c(=O)cc(C)c1C#N,inactive,23.9%,
Cc1ccc(NNC(N)=S)cc1Cl,inactive,18.1%,
COc1ccccc1N=C1NC(=O)/C(=C/c2ccc(N(C)C)cc2)S1,10.3 µM (active),-21.8%,
CCn1nc(NS(=O)(=O)c2ccc(F)cc2)c2cc3cccc(C)c3nc21,inactive,-26.3%,
COc1ccc(CNC(=O)CCNS(=O)(=O)c2ccc3c(c2)oc(=O)n3C)cc1,inactive,,
Cc1ccc(S(=O)(=O)Nc2cccc(-c3ccc4nnc(C)n4n3)c2)s1,inactive,7.02%,
CN(c1ccc(C(=O)N2CCCCC2)cc1)S(=O)(=O)c1ccccc1,inactive,-27%,
Brc1ccc(CSc2nnc(-c3ccco3)o2)cc1,inactive,-8.74%,
CCc1nn(CCCC(=O)NCc2ccccc2C)c(=O)c2cc3occc3n12,inactive,-19.5%,
CC(=O)Nc1ccc(NC(=O)CSc2ncnc3sc(C)c(C)c23)cc1,13 µM (active),3.95%,
CCN(CC)c1nc(SCC(=O)O)nc(N(CC)CC)n1,inactive,,
Cc1ccc(OCCn2cc(Br)c(=O)[nH]c2=O)cc1,inactive,-2.4%,
CCCCOc1ccc(C(=O)N=c2sccn2C)cc1OC,inactive,-1.16%,
Cc1ccc(S(N)(=O)=O)c(C)c1-n1cnnn1,inactive,3.24%,
CCOc1ccc2ccccc2c1/C=N/NC(=O)c1ccncc1,inactive,6.87%,
COc1ccccc1NC(=O)c1nc(S(=O)(=O)Cc2ccccc2)ncc1Cl,inactive,-4.72%,
CC(=O)NCCC1CCN(C(=O)C2CCC(=O)N(C3CCCC3)C2)CC1 (centres undefined),inactive,0.283%,
CC(=O)Nc1nc(-c2cccs2)cs1,inactive,-17%,
O=C(OCC(=O)N1CCCC1)c1cc(Cl)ccc1Cl,inactive,4.05%,
O=C(CN1C(=O)NC(Cc2ccccc2)C1=O)Nc1ccc(OC(F)(F)F)cc1 (centres undefined),23.1 µM (active),-11.8%,
CCC(C)Sc1ccc([C@H]2N[C@@](Cc3ccccc3)(C(=O)OC)[C@H]3C(=O)N(C)C(=O)[C@@H]23)cc1 (some centres undefined),inactive,17.3%,
CC(C)c1c(C(=O)N/N=C/c2cccnc2)nnn1-c1nonc1N,inactive,-22.2%,
Cc1cc(C)n(CC(O)CN2C(=O)NC(C)(C)C2=O)n1 (centres undefined),inactive,7.08%,
Cc1ccc2c(c1)N(C(=O)CSc1nncn1C)C(C)(C)c1ssc(=S)c1-2,inactive,-13.4%,

SMILES,Potency,cell number change,"lipid storage change, negative = inhibition"
COc1ccc(CCNC(=O)C2CCN(S(=O)(=O)c3cnc[nH]3)CC2)cc1OC,inactive,4.12%,
COc1cccc(C2=NOC(C(=O)Nc3ccc4c(c3)OCO4)C2)c1 (centres undefined),inactive,7.67%,
O=C(NCCNc1nccc(C(F)(F)F)n1)c1cccc(C(F)(F)F)c1,inactive,8.97%,
CCOC(=O)C(NC(=O)NC1CCCCC1)(c1ccccc1)C(F)(F)F (centres undefined),7.31 µM (active),-7.07%,
CC1CN(C(=O)COC(=O)c2ccc(NC(=O)CC#N)cc2)CC(C)O1 (centres undefined),inactive,-23.4%,
Cc1cc(-n2c(C)cc(C(=O)COc3ccc([N+](=O)[O-])cc3)c2C)no1,,-1.97%,-9.66% [at 9.22 µM] (inactive)
COC(=O)C(NC(=O)c1ccccc1Cl)(Nc1ncc(S(=O)(=O)c2ccc([N+](=O)[O-])cc2)s1)C(F)(F)F (centres undefined),20.6 µM (active),9.68%,
C=CCNC(=O)c1ccccc1NC(=O)c1ccc(Cl)c(S(=O)(=O)Nc2ccccc2)c1,inactive,-6.78%,
CCc1ccccc1N(CC(=O)NCc1ccco1)C(=O)CCC(=O)Nc1nccs1,inactive,6.09%,
C/C(=N/Nc1ncc(C(F)(F)F)cc1Cl)c1ccncc1,inactive,-2.18%,
COc1cccc(-c2ccc(C#N)c(OC(=O)c3c(Cl)cccc3Cl)n2)c1,inactive,-22.9%,
CCOC(=O)C1CCCN(C(=O)c2cc3ncc(Br)cn3n2)C1 (centres undefined),inactive,5.95%,
O=C1c2ccccc2NC(c2cccc([N+](=O)[O-])c2)N1CCc1ccccc1 (centres undefined),5.8 µM (active),8.73%,
Nc1nc(N)nc(-c2cc([N+](=O)[O-])ccc2O)n1,inactive,-17.3%,
COCC(=O)Nc1ccc(C(C)C)cc1,inactive,24.3%,
Cc1ccc(C)c(NC(=O)C2CCCN2S(=O)(=O)c2ccc3c(c2)n(C)c(=O)c(=O)n3C)c1 (centres undefined),inactive,7.23%,
C=CCN1C(=O)C2(OCCCO2)c2cc(Cl)ccc21,4.11 µM (active),7.73%,
COc1ccc(C(=O)NCc2nnc(SCC(=O)Nc3cccc(C(F)(F)F)c3)o2)cc1OC,inactive,0.944%,
COc1ccc(OC)c(S(=O)(=O)N2CCC(C(=O)N3CCN(Cc4ccccc4)CC3)CC2)c1,8.2 µM (active),-36.9%,
CCn1c(C)nnc1SCC(=O)NC1CCCCCC1,inactive,-4.99%,
O=C(CSc1nnc(Cn2c(=O)sc3ccccc32)n1-c1ccccc1)N1CCCC1,inactive,-5.75%,
Cc1ccc(CSCCNC(=O)CSCc2ccc([N+](=O)[O-])cc2)cc1,inactive,,
Cc1onc(-c2ccccc2)c1-c1ccnn1C(=O)NC(C)C,inactive,15.2%,
Cc1cc(C)nc(N2CCC(C(=O)NC3CC3)CC2)n1,0.58 µM (active),11.7%,

# Reference: PubChem BioAssay AID2685 (National Center for Advancing Translational Sciences (NCATS), 2010)
